The values that follow come from PubChem BioAssay (NCI).

About 79,000 compounds went through this panel and 15% of them were active in at least one assay; those are over-represented in the sample as a whole. Unmarked numbers belong to inactive results. The source made the active and inactive calls. No stated cut-off is given here; in the data, active means growth inhibition above about 70%; inactive means the rest.

Test [1] is described as follows: NCI Yeast Anticancer Drug Screen. Data for the rad50 strain (AID 155).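 Further: 0% = growth of vehicle-only cultures of the same strain.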 As to conditions: S. cerevisiae rad50 strain growth inhibition, hits give high values. The method in brief: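 Genetically altered yeast (DNA repair pathway); compound treatment; growth inhibition vs vehicle ctrl.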
Test [2] can be described thus: NCI Yeast Anticancer Drug Screen. Data for the mec2-1 strain (AID 157). As to conditions: S. cerevisiae mec2-1 strain, hits give high values. The method in brief: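 Cells of the genetically defined mec2-1 yeast strain are incubated with test compound. Inhibition of growth is calculated against vehicle-treated controls.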
Test [3] can be described thus: NCI Yeast Anticancer Drug Screen. Data for the sgs1 mgt1 strain (AID 161).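 Further: 0% = growth of cultures given vehicle only.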 Particulars: S. cerevisiae sgs1 mgt1 strain, hits give high values. The method in brief: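 Test agents were incubated with a DNA-repair-mutant yeast strain. Growth was then read and compared against vehicle-treated controls.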
A short description of test [4]: NCI Yeast Anticancer Drug Screen. Data for the cln2 rad14 strain (AID 165).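 Further: 0% = growth equal to vehicle treated cultures.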 As to conditions: S. cerevisiae cln2 rad14 strain, hits give high values. The method in brief: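 The screen exposed genetically defined yeast (cln2 rad14) to test compounds and scored growth inhibition relative to vehicle-treated controls.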
The nature of test [5]: NCI Yeast Anticancer Drug Screen. Data for the bub3 strain (AID 167). As to conditions: S. cerevisiae bub3 mutant strain, hits give high values. The method in brief: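 Yeast carrying a defined mutation is treated with each compound, and growth is compared with that of vehicle-exposed cells to give inhibition.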
Test [6] in a line: NCI Yeast Anticancer Drug Screen. Data for the mlh1 rad18 strain (AID 175). As to conditions: S. cerevisiae mlh1 rad18 strain growth inhibition, hits give high values. The method in brief:
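Compound-treated yeast growth, normalised to vehicle controls. Strain bears defined DNA repair mutations.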

Setting [7] is: at 5.0 µM (retest, dose inferred, filed as 0.5).
[8] abbreviates: at 50.0 µM (retest, dose inferred, filed as 5.0).

Regarding `O=C(CC1C=Cc2ccccc2N1C(=O)c1ccccc1)c1ccccc1` (configuration not stated), the growth inhibition in test [1] (setting [7]) was 1%; in test [1] (setting [8]), 85% (active); in test [1] (at 50.0 µM), 83% (active); in test [2] (setting [7]), -4%; in test [2] (setting [8]), 76% (active); in test [2] (at 50.0 µM), 76.5% (active). The growth inhibition in test [3] (setting [7]) is -7%; in test [3] (setting [8]), 82% (active); in test [3] (at 50.0 µM), 37.8%; in test [4] (setting [7]), -17%; in test [4] (setting [8]), 77% (active); in test [4] (at 50.0 µM), 73% (active). Besides, the growth inhibition is 21% in test [5] (setting [7]); 93% (active) in test [5] (setting [8]); 86% (active) in test [5] (at 50.0 µM); -2% in test [6] (setting [7]); 87% (active) in test [6] (setting [8]); 88.5% (active) in test [6] (at 50.0 µM).

In the case of `c1ccc2cc3nc4ccccc4nc3cc2c1`, the growth inhibition in test [1] (setting [7]) was 44%; in test [1] (setting [8]), 82% (active); in test [1] (at 50.0 µM) it was 87.9% (active); in test [2] (setting [7]), 21%; in test [2] (setting [8]), 38%; in test [2] (at 50.0 µM), 51.4%. For the same compound, the growth inhibition in test [3] (setting [7]) was 13%; in test [3] (setting [8]) it was 22%; in test [3] (at 50.0 µM), 20.9%; in test [4] (setting [7]), 15%; in test [4] (setting [8]) it was 38%; in test [4] (at 50.0 µM), 70.1% (active). The growth inhibition in test [5] (setting [7]) is 42%; in test [5] (setting [8]) it was 57%; in test [5] (at 50.0 µM), 68.3%; in test [6] (setting [7]) it was 25%; in test [6] (setting [8]), 58%; in test [6] (at 50.0 µM), 73% (active).

Regarding `COc1ccc(/C=C2\CN(C)C/C(=C\c3ccc(OC)c(OC)c3OC)C2=O)c(OC)c1OC`, the growth inhibition in test [1] (setting [7]) is 27%; in test [1] (setting [8]), 96% (active); in test [1] (at 50.0 µM), 85.4% (active); in test [2] (setting [7]) it was 1%; in test [2] (setting [8]) it was 97% (active); in test [2] (at 50.0 µM) it was 93.5% (active). The growth inhibition is 7% in test [3] (setting [7]); 98% (active) in test [3] (setting [8]); 92% (active) in test [3] (at 50.0 µM); 7% in test [4] (setting [7]); 86% (active) in test [4] (setting [8]); 91.2% (active) in test [4] (at 50.0 µM). Moreover, the growth inhibition in test [5] (setting [7]) was 14%; in test [5] (setting [8]) it was 96% (active); in test [5] (at 50.0 µM) it was 95.8% (active); in test [6] (setting [7]), -4%; in test [6] (setting [8]), 97% (active); in test [6] (at 50.0 µM) it was 91.3% (active).

Turning to `O=C1CC(=Nc2ccc([N+](=O)[O-])cc2)NN1c1c(Cl)cc(Cl)cc1Cl`, the growth inhibition was -20% in test [1] (setting [7]); 47% in test [1] (setting [8]); 90.7% (active) in test [1] (at 50.0 µM); -24% in test [2] (setting [7]); 69% in test [2] (setting [8]); 92% (active) in test [2] (at 50.0 µM). In addition, the growth inhibition in test [3] (setting [7]) is -15%; in test [3] (setting [8]), 96% (active); in test [3] (at 50.0 µM), 92.7% (active); in test [4] (setting [7]) it was -15%; in test [4] (setting [8]) it was 57%; in test [4] (at 50.0 µM) it was 89.4% (active). Besides, the growth inhibition in test [5] (setting [7]) was -24%; in test [5] (setting [8]), 95% (active); in test [5] (at 50.0 µM) it was 91.7% (active); in test [6] (setting [7]), -65%; in test [6] (setting [8]), 89% (active); in test [6] (at 50.0 µM), 89.5% (active).

In the case of `CCOC(=O)N(c1ccccc1)N(CC)C(=O)/C(C)=N/Nc1ccc([N+](=O)[O-])cc1`, the growth inhibition in test [1] (setting [7]) is 6%; in test [1] (setting [8]), 93% (active); in test [1] (at 50.0 µM), 97.7% (active); in test [2] (setting [7]) it was 5%; in test [2] (setting [8]), 94% (active); in test [2] (at 50.0 µM) it was 95.8% (active). Further, the growth inhibition in test [3] (setting [7]) is 9%; in test [3] (setting [8]), 94% (active); in test [3] (at 50.0 µM), 97.7% (active); in test [4] (setting [7]), 10%; in test [4] (setting [8]), 95% (active); in test [4] (at 50.0 µM), 92.2% (active). Besides, the growth inhibition in test [5] (setting [7]) is -10%; in test [5] (setting [8]) it was 92% (active); in test [5] (at 50.0 µM), 95.8% (active); in test [6] (setting [7]), -1%; in test [6] (setting [8]), 94% (active); in test [6] (at 50.0 µM), 97% (active).

As for `COc1ccc(OC)c(/C=C/c2ccnc3ccccc23)c1`, the growth inhibition in test [1] (setting [7]) was -3%; in test [1] (setting [8]), 98% (active); in test [1] (at 50.0 µM), 96.3% (active); in test [2] (setting [7]), -1%; in test [2] (setting [8]), 97% (active); in test [2] (at 50.0 µM), 95.3% (active). Further, the growth inhibition in test [3] (setting [7]) was -2%; in test [3] (setting [8]) it was 98% (active); in test [3] (at 50.0 µM), 97.2% (active); in test [4] (setting [7]) it was -4%; in test [4] (setting [8]), 97% (active); in test [4] (at 50.0 µM), 94.3% (active). Further, the growth inhibition in test [5] (setting [7]) was -1%; in test [5] (setting [8]), 97% (active); in test [5] (at 50.0 µM), 95% (active); in test [6] (setting [7]), -2%; in test [6] (setting [8]) it was 97% (active); in test [6] (at 50.0 µM) it was 95.6% (active).

`CC(C)(C)OC(=O)N(CCCCNC(=O)OCc1ccccc1)CCCNC(=O)OCc1ccccc1`: the growth inhibition in test [1] (setting [7]) was 9%; in test [1] (setting [8]), 9%; in test [1] (at 50.0 µM), 23.1%; in test [2] (setting [7]), 7%; in test [2] (setting [8]), -4%; in test [2] (at 50.0 µM), 14.8%. The growth inhibition was -19% in test [3] (setting [7]); -3% in test [3] (setting [8]); -1.15% in test [3] (at 50.0 µM); 0% in test [4] (setting [7]); 18% in test [4] (setting [8]); -0.85% in test [4] (at 50.0 µM). Besides, the growth inhibition was 2% in test [5] (setting [7]); -1% in test [5] (setting [8]); -13.4% in test [5] (at 50.0 µM); 9% in test [6] (setting [7]); 9% in test [6] (setting [8]); -57.7% in test [6] (at 50.0 µM).

Consider `CC1(C)CCCC12C=NCC2` (configuration not stated), for which the growth inhibition in test [1] (setting [7]) is 2%; in test [1] (setting [8]), 16%; in test [1] (at 50.0 µM), 17.8%; in test [2] (setting [7]), -2%; in test [2] (setting [8]) it was 18%; in test [2] (at 50.0 µM) it was -1.15%. Moreover, the growth inhibition in test [3] (setting [7]) was -1%; in test [3] (setting [8]), 11%; in test [3] (at 50.0 µM), 31.9%; in test [4] (setting [7]) it was 1%; in test [4] (setting [8]), 1%; in test [4] (at 50.0 µM) it was -3.95%. In addition, the growth inhibition in test [5] (setting [7]) is 2%; in test [5] (setting [8]) it was 10%; in test [5] (at 50.0 µM) it was 43.1%; in test [6] (setting [7]), -28%; in test [6] (setting [8]), 27%; in test [6] (at 50.0 µM), 22.9%.

For `CCN(CC)c1c(C(=O)/C=C/c2ccc(Cl)cc2)c(-c2ccccc2)nn(C)c1=O`, the growth inhibition is 18% in test [1] (setting [7]); 85% (active) in test [1] (setting [8]); 82.5% (active) in test [1] (at 50.0 µM); 15% in test [2] (setting [7]); 91% (active) in test [2] (setting [8]); 85.9% (active) in test [2] (at 50.0 µM). The growth inhibition was 14% in test [3] (setting [7]); 73% (active) in test [3] (setting [8]); 81% (active) in test [3] (at 50.0 µM); 7% in test [4] (setting [7]); 82% (active) in test [4] (setting [8]); 83.7% (active) in test [4] (at 50.0 µM). Besides, the growth inhibition in test [5] (setting [7]) was 8%; in test [5] (setting [8]) it was 92% (active); in test [5] (at 50.0 µM) it was 84% (active); in test [6] (setting [7]), 24%; in test [6] (setting [8]), 92% (active); in test [6] (at 50.0 µM) it was 81.8% (active).
